An excerpt weighted towards active compounds, which were near 18% of everything screened.
LDHA inh: blocks human lactate dehydrogenase A | P00338 | activity change, % (values are at about 110 or 230 µM) | purified LDHA, NADH/diaphorase-resazurin fluorescence; active compounds read low | AID 1347041 | actives 0.15% (n = 480,000); in the data active means activity change below about -30%; inconclusive means mostly about -25% to -30%;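 further: plate controls were DMSO wells for no effect and wells without enzyme for full effect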
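Human LDH5 at 2 nM final in Tris HCl pH 7.4 with 0.06 mM NADH and 0.2 mM pyruvate, reacted 5 minutes at room temperature. Remaining NADH coupled via diaphorase/resazurin; resorufin fluorescence read at 0 and 20 minutes, normalized to enzyme-free and DMSO wells.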
RORg inh: blocks mouse ROR gamma transcriptional activity; Potency, µM (titrated, usually from 53.6 µM), for inactives: top-dose activity change, negative = inhibition, actives largely listed as inhibitors; actives 5.4% (n = 310,000); AID 2551; Drosophila S2 Gal4-RORgamma UAS-luciferase reporter, 20 h; further: potency means the concentration at half of the fitted maximal effect; nearly all actives have a fitted effect of over 60% in size
Target sequence (P51450 whole entry, looked up, the tested form may be a part): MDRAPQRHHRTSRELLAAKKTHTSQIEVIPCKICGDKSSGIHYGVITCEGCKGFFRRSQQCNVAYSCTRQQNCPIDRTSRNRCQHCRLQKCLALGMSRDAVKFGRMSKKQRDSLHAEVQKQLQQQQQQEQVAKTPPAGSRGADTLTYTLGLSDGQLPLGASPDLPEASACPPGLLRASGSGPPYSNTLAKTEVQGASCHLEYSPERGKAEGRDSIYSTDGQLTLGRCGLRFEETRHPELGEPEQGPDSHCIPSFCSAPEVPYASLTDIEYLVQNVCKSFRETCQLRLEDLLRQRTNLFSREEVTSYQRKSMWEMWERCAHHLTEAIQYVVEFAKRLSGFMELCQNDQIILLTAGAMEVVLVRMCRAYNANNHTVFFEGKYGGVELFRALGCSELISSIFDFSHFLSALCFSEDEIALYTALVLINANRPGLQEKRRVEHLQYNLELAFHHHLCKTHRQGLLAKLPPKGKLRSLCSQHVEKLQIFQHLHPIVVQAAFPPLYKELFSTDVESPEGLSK
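In this cell-based reporter format, copper sulfate (700 uM final) drives Gal4–ROR gamma fusion expression from a metallothionein promoter in Drosophila Schneider cells; compounds preincubated 1 hr, reporter read after 20 hr at ambient temperature.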
VP16 counter: counter-screen for ROR gamma inhibitors: Gal4-VP16 reporter | Drosophila S2 Gal4-VP16 UAS-luciferase, luminescence, 20 h | Potency, µM (series often up to 53.6 µM), inactives show at the top dose activity, negative = inhibition, most hits filed as inhibitors | actives 3.5% (n = 310,000) | AID 2546;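 further: Gal4-VP16 expression switched on by copper sulfate through the metallothionein promoter; potency means the concentration at half of the fitted maximal effect; nearly all actives have a fitted effect of over 50% in size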
IL1B secr inh: inhibitors of inflammasome signaling (IL-1 beta secretion); THP-1 LPS/ATP IL-1B secretion, AlphaLISA, 16 h; active compounds read low; activity change, % at 57.5 µM; actives 4.7% (n = 360,000); in the data active means activity change below about -50%; inconclusive means mostly about -30% to -49%
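Secreted IL-1B measured by AlphaLISA bead assay after 16 h compound exposure of THP-1 cells; compounds (final up to 57.5 uM) added 1 h before LPS (250 ng/mL) and ATP (1.25 mM) stimulation; lower signal means less secretion.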
DT40 TDP1 no CPT: qHTS for Inhibitors of human tyrosyl-DNA phosphodiesterase 1 (TDP1): qHTS in cells in absence of CPT; DT40 Tdp1-/- hTDP1 cells, no CPT, ATP luminescence, 48 h; Potency, µM (series often up to 46.2 µM), for inactives: at the highest dose activity change, negative = growth inhibition, actives largely listed as inhibitors; actives 15% (n = 420,000); AID 686978, 2013; further: potency means the concentration at half of the fitted maximal effect; nearly all actives have a fitted effect of over 55% in size
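Growth kinetics read by CellTiter-Glo luminescence after ≥48 hr at 37 °C. Cells: DT40 Tdp1-/- stably carrying human TDP1, 400 per well, compound exposure in the absence of CPT (DMSO vehicle).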
DT40 TDP1 CPT: growth inhibition of DT40 Tdp1-/-;hTDP1 cells with camptothecin (screen for TDP1 inhibitors). Potency, µM (titrated, usually from 46.2 µM), inactives show top-dose activity change, negative = growth inhibition, hits mostly inhibitors. chicken DT40 Tdp1-/-;hTDP1 cells + 20 nM CPT, ATP luminescence, 48 h. actives 12% (n = 420,000); further: potency means the concentration at half of the fitted maximal effect; nearly all actives have a fitted effect of over 55% in size
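Cell growth measured by CellTiter-Glo luminescence after a minimum 48 h, 37 C compound exposure with 20 nM CPT in Tdp1-knockout DT40 cells stably expressing hTDP1, seeded 400/well; qHTS titration format.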
* marks the source's active call; other numbers are inactive results; i = inactive; ? = inconclusive; . = no result shown; [ ] = remark or other dose. Unless noted, the call rests on the fitted dose curve; in most records, active means well fitted curve in the direction sought with a large enough effect; inconclusive means small, poorly fitted or top-dose-only effect, or another doubt; inactive means no such curve, though single readings can be large; an effect the other way counts as inactive or inconclusive. Unless noted, on the % scale 0 is the no-effect control and ±100 the full control effect.

SMILES	LDHA inh	RORg inh	VP16 counter	IL1B secr inh	DT40 TDP1 no CPT	DT40 TDP1 CPT
CCCNC(=O)c1cc(S(=O)(=O)N2CCc3ccccc32)ccc1F	-8	?	?	-8	15µM*	5.2µM*
COP(=O)(OC)c1nc(-c2cccc([N+](=O)[O-])c2)oc1NCc1ccc(C)cc1	1	.	.	.	.	.
CCSc1nn(CC(=O)Nc2cccc(CC)c2)c(N)c1S(=O)(=O)c1ccccc1	-2	.	.	.	15µM*	?
C[C@@H]1CN([C@@H](C)CO)C(=O)c2c(c3ccccc3n2C)-c2ccccc2CO[C@H]1CN(C)S(=O)(=O)c1ccc(C(F)(F)F)cc1	-2	.	.	14	-16%	-26%
CCN(c1cccc(C)c1)c1ncnc2nc[nH]c12	-3	0%	-3%	-4	-30%	-28%
CCN(CC)c1cc(C)c2cc(NC(=O)/C=C/c3ccccc3OC(C)C)ccc2n1	2	.	.	.	23µM*	?
C[C@]12CCC3c4ccc(O)cc4CCC3C1CC(O)C2O (stereo partly specified)	.	2%	-4%	.	8%	2%
O=C(Nc1cccc2cccnc12)c1cccc(C(=O)Nc2cccc3cccnc23)c1	12	.	.	.	.	.
CCOc1ccc(CNCc2c(C(=O)O)n(Cc3ccccc3C)c3cc(OC)ccc23)cc1OC	-11	.	.	.	1µM*	0.65µM*
O=C(COc1ccccc1)Nc1ccc2nc(SCC(=O)N3CCc4ccccc43)sc2c1	2	.	.	.	?	?
O=C(NC1CCCCC1)C(c1ccc2ncccc2c1)N(Cc1ccc2c(c1)OCO2)C(=O)c1ccc2c(c1)OCCO2 (stereo unspecified)	-5	-31%	-14%	-2	26µM*	?
Cc1ccc(C)c(Cn2c(N3CCN(Cc4ccccc4C)CC3)nc3c2c(=O)[nH]c(=O)n3C)c1	10	.	.	.	.	.
O=C(Nc1cc(Cl)ccc1Cl)c1cc(S(=O)(=O)N2CCCc3ccccc32)ccc1F	4	.	.	.	?	23µM*
COc1ccc2[nH]cc(CCNc3ncncc3-c3c(C)noc3C)c2c1	.	41%	7%	.	?	?
O=C(O)CN(CCCc1ccccc1)CC(=O)O	5	.	.	.	.	.
Cc1cc(Cl)ccc1Oc1nccc(N(C)C)c1C#N	-1	?	?	-70*	16µM*	?
COc1ccc(NC(C)=O)cc1NC(=O)c1cnc2ccccc2n1	16	.	.	.	.	.
O=C(NC(=S)NC(c1ccccc1)c1ccncc1)c1ccccc1 (stereo unspecified)	-9	11µM*	?	-79*	12µM*	15µM*
COc1ccc(CN(C(=S)Nc2ccccc2)C2CC(=O)N(c3ccc(F)cc3)C2=O)cc1 (stereo unspecified)	0	35%	-13%	9	?	?
CSc1cccc(NC(=O)C2CCCN(C(=O)c3cnn(-c4ccc(F)cc4)c3-n3cccc3)C2)c1 (stereo unspecified)	2	.	.	.	16µM*	18µM*
CC(C)N=c1cc2n(-c3ccc(Cl)cc3)c3ccccc3nc-2cc1Nc1ccc(Cl)cc1	-2	6%[2.98 µM]	2%[17 µM]	-15	16µM*	13µM*
Cc1ccc(-c2ocnc2C(=O)Nc2ccccc2C)s1	-3	.	.	.	.	.
Cc1cc(=O)oc2cc(OCC(=O)N(C)C3(C#N)CCCCC3)c(Cl)cc12	-1	.	.	.	.	.
C[C@@H](O)CNC(=O)c1nc(-c2ccc3cc[nH]c3c2)no1	-1	.	.	.	.	.
CC(=O)c1ccc(Nc2nc(C(N)Cc3ccc(Cl)cc3)cs2)cc1 (stereo unspecified)	-9	.	.	-54*	?	18µM*
SMILES	LDHA inh	RORg inh	VP16 counter	IL1B secr inh	DT40 TDP1 no CPT	DT40 TDP1 CPT
Cc1onc(-c2ccc3c(c2)OCO3)c1-c1ccc2[nH]ccc2c1	-1	15%	-6%	-57*	16µM*	18µM*
Cc1ccc(C(=O)NCCSc2c(C)[nH]c3ccccc23)cc1[N+](=O)[O-]	1	?	?	-23	21µM*	10µM*
C(=N\Nc1ccc2nncn2n1)/c1ccccn1	-3	-32%	5%	.	23µM*	12µM*
CC1NC(=O)c2cc3ccccc3cc2-n2c1nc1cc(Cl)ccc1c2=O (stereo unspecified)	7	.	.	16	?	21µM*
CC(=O)N1c2ccc(S(=O)(=O)N3CCC(C(=O)N4CCCC(C)C4)CC3)cc2CC1C (stereo unspecified)	-2	2%	-28%	1	?	21µM*
Cc1c(CCC(=O)O)c(=O)oc2cc3occ(-c4ccc(F)cc4)c3cc12	-8	2.8µM*	?	11	-5%	0%
CC(C)C[C@@H](CN1CCC[C@@H]1CN1C(=O)C(=O)NC[C@@H]1Cc1ccccc1)N1C[C@H](Cc2ccccc2)N(CC2CCCCC2)C(=O)C1=O	-3	.	.	?	16µM*	?
O=C(O)c1ccc(C#Cc2ccccc2)cc1	12	.	.	.	.	.
N#Cc1cccc(-c2nc3cnc(N4CCOCC4)nc3n(Cc3ccc(F)cc3)c2=O)c1	.	-11%	0%	.	22%	12%
CN(C)CC(C)(C)CNC(=S)NCc1ccc2c(c1)OCO2	-20	-1%	-15%	-1	-11%	-15%
O=C(c1ccc(-n2cccn2)cc1)N1CCN(c2ncccc2C(F)(F)F)CC1	-9	1%	1%	i	?	?
Cc1ccc(NC(=O)CN(C)S(=O)(=O)c2ccc(C(=O)N3CCOCC3)s2)c(C)c1	-9	.	.	.	.	.
CCc1ccc2oc(C(=O)NCC(c3cccs3)N3CCCCC3)cc(=O)c2c1 (stereo unspecified)	1	.	.	.	.	.
O=C(CNc1ccc(S(=O)(=O)N2CCCC2)cc1)N1CCN(C(=O)c2cccs2)CC1	-6	.	.	.	.	.
COc1ccc(CNc2ccncc2)c(OC)c1OC	-2	.	.	8	-22%	?
N#CCc1ccc(OCCCN2CCC(C(O)(c3ccccc3)c3ccccc3)CC2)cc1	-1	.	.	?	21µM*	23µM*
CC1=Nc2cc(C(=O)NC3CCCC3)ccc2Sc2ccc(Cl)cc21	0	.	.	.	0.58µM*	0.82µM*
Cc1ccc(CNC(=O)c2ccc(-n3cccc3)cc2)cc1	4	3%	3%	27	-11%	-13%
CCc1ccc2nc(/N=C(\N)NC(=O)c3ccccc3)nc(C)c2c1	-5	-2%	5%	-15	16µM*	?
